Assay results: PubChem BioAssay
Calls of active or inactive are those of the source. Rule as the data show it, unless noted: active = inhibition above about 44%; inactive = the rest.

How the values were obtained:
[1] = target: Nuclear receptor coactivator 3 (Homo sapiens) (UniProt Q9Y6Q9); assay: SRC3 coactivator transcriptional activity inhibitors, confirmation, cell-based, luminescence, quadruplicate (AID 588792;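 active = mean inhibition over 43.08%, the solvent-only control mean plus 3 SD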;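 also: 0% = DMSO treated cells and 100% = gossypol at 36 µM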); settings: HEK293 GAL4-SRC3 luciferase reporter, at 3.6 µM, active compounds read high
Chain of Nuclear receptor coactivator 3 (Homo sapiens) (Q9Y6Q9 whole entry, looked up, the tested form may be a part): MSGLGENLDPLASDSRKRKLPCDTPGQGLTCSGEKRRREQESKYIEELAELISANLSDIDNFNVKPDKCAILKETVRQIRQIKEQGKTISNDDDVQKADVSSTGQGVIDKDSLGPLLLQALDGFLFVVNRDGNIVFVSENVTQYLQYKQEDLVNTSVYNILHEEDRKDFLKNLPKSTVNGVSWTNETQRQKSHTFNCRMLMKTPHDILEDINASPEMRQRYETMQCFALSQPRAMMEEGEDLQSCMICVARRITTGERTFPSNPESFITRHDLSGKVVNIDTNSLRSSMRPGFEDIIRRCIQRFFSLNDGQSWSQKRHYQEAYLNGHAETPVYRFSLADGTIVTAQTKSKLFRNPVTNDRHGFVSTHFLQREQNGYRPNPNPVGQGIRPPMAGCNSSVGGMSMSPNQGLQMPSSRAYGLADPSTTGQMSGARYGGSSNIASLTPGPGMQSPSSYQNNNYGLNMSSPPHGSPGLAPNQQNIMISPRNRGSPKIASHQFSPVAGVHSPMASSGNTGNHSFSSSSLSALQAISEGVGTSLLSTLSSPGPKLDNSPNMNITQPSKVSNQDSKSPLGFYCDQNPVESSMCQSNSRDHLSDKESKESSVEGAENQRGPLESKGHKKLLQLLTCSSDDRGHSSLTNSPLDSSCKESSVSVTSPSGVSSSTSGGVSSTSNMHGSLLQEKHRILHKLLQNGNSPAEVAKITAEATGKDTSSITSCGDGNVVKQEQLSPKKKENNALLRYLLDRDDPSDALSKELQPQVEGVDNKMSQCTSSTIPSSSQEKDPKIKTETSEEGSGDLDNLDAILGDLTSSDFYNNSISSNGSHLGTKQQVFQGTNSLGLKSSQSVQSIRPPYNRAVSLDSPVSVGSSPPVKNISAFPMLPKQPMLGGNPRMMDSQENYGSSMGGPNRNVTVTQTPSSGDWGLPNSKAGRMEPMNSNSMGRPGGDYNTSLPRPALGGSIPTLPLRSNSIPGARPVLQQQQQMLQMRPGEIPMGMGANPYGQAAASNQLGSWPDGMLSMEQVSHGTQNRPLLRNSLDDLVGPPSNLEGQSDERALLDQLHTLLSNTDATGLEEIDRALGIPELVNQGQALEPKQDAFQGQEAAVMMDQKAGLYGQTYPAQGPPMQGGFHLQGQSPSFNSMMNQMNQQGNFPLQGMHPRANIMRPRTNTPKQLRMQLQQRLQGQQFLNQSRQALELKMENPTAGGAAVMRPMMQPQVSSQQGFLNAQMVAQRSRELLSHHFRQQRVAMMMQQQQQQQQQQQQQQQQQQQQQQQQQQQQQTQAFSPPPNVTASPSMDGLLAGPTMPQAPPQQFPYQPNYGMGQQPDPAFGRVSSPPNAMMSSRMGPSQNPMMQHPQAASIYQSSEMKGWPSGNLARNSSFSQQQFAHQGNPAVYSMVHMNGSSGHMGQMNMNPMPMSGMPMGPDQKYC

[2] = test system: transactivating tegument protein VP16 (Human herpesvirus 1), Gal4-VP16 luciferase reporter; assay: VP16 transactivation inhibitors, counter-screen for SRC3 inhibitor project, cell-based, luminescence, high throughput (AID 588794; in the data active = inhibition above about 30%); settings: mammalian cells, VP16-driven luciferase reporter luminescence; at 3.6 µM; active compounds read high
[3] = target: Nuclear receptor coactivator 1 (Homo sapiens) (UniProt Q15788); assay: SRC1 coactivator transcriptional activity inhibitors, confirmation, cell-based, luminescence, quadruplicate (AID 588820;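 active = mean inhibition above 46.68%, the untreated control wells mean plus 3 SD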;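 also: 0% = DMSO wells and 100% = gossypol 36 µM treated wells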); settings: HEK293 GAL4-SRC1 luciferase reporter, at 3.6 µM, active compounds read high
Chain of Nuclear receptor coactivator 1 (Homo sapiens) (Q15788 whole entry, looked up, the tested form may be a part): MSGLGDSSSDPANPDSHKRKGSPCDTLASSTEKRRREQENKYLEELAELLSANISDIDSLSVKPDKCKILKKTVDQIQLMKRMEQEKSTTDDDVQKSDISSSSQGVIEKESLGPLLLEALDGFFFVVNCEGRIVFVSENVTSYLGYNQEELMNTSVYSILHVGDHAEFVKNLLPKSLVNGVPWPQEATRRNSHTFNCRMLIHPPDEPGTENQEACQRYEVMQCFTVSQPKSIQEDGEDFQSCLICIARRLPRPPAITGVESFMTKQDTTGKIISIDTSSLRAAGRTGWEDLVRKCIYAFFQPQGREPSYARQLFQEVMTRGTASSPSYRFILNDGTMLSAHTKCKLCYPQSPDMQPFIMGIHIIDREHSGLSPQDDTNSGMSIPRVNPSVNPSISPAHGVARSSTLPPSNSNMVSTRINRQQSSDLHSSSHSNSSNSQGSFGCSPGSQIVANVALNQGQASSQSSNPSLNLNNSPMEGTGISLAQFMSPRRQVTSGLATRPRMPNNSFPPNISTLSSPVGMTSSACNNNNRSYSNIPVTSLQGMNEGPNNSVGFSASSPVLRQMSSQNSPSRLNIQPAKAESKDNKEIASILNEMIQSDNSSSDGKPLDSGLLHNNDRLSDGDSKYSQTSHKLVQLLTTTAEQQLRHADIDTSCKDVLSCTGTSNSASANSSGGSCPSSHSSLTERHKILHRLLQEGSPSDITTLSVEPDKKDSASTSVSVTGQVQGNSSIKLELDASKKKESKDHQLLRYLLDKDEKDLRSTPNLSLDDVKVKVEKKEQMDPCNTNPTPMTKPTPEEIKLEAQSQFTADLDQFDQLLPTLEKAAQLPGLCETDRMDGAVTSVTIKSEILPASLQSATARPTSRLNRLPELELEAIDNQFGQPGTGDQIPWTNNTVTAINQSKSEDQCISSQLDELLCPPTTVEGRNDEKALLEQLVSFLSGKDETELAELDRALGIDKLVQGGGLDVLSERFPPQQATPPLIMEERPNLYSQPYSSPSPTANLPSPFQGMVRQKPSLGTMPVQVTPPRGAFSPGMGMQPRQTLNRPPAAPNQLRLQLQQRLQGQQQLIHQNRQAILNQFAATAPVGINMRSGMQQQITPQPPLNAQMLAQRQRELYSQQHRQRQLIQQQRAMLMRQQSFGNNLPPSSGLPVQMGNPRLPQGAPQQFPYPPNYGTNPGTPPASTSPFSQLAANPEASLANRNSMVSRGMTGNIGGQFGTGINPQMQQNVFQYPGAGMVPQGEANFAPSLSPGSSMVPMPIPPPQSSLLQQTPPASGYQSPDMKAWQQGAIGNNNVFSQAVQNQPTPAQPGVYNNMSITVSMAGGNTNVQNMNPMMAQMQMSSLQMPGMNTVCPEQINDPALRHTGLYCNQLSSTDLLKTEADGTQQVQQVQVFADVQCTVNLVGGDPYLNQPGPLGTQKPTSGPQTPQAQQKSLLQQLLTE

[4] = VP16 transactivation inhibitors, counter-screen for SRC1 inhibitor project, cell-based, luminescence, high throughput (AID 588824; in the data active = inhibition above about 25%); settings: cell-based VP16 transactivation luciferase luminescence; at 3.6 µM; active compounds read high
[5] = StAR promoter reporter inhibitors, counter-screen for LRH-1 inverse agonist project, cell-based, luminescence, high throughput (AID 651611; in the data active = inhibition above about 28%); settings: StAR promoter luciferase reporter counterscreen, at 3.6 µM, active compounds read high
[6] = target: Nuclear receptor subfamily 5 group A member 2 (Homo sapiens) (UniProt O00482); assay: LRH-1 (NR5A2) inverse agonists, retest, confirmation, cell-based, luminescence (AID 651613; in the data active = inhibition above about 42%;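 also: HEK293T cells co-transfected with LRH-1 and StAR promoter luciferase reporter; 0% = vehicle wells and 100% = parental cells lacking receptor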); settings: cell-based LRH-1 luciferase reporter, inverse agonism; at 3.6 µM; active compounds read high
Chain of Nuclear receptor subfamily 5 group A member 2 (Homo sapiens) (O00482 whole entry, looked up): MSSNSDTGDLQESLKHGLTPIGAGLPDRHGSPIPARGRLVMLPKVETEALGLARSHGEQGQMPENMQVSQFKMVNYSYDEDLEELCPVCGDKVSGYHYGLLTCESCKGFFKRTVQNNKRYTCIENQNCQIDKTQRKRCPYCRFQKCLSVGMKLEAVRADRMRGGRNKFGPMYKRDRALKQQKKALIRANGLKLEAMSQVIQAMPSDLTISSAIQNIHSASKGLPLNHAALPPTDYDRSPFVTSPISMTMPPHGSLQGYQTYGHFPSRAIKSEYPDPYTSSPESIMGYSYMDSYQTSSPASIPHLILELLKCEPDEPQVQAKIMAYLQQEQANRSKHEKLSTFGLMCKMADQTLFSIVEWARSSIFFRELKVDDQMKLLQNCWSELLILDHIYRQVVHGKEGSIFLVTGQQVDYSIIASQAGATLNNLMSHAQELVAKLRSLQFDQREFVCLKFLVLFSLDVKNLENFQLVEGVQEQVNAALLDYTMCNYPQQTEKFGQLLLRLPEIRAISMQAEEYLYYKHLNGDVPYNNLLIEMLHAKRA

[7] = target: Steroidogenic factor 1 (Homo sapiens) (UniProt Q13285); assay: SF1 (NR5A1) inverse agonists, counter-screen for LRH-1 inverse agonist project, cell-based, luminescence, high throughput (AID 651614); settings: cell-based SF1 luciferase reporter, at 3.6 µM, active compounds read high;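 also: cells cotransfected with StAR promoter reporter and SF1 expression vector; 0% = vehicle on cells with receptor and 100% = vehicle on cells lacking receptor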
Chain of Steroidogenic factor 1 (Homo sapiens) (Q13285 whole entry, looked up, the tested form may be a part): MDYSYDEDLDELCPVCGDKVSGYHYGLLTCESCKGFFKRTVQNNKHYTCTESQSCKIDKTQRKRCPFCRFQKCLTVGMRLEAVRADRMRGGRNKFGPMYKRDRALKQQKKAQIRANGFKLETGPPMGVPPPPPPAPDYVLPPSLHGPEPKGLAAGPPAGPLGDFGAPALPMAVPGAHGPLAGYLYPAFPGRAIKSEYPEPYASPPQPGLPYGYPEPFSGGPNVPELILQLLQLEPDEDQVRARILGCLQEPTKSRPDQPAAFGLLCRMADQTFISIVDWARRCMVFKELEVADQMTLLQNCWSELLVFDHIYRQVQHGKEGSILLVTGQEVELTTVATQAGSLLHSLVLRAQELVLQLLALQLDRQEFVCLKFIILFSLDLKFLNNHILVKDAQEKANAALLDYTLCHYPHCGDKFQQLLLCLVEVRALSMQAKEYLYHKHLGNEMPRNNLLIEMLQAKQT

[8] = VP16 transactivation reporter inhibitors, counter-screen for LRH-1 inverse agonist project, cell-based, luminescence, high throughput (AID 651615; in the data active = inhibition above about 33%); settings: Gal4-VP16 luciferase reporter cells, at 3.6 µM, active compounds read high

Measured: inhibition

CN1OC[C@@H]2CN[C@H](c3ccc(-c4cc5ccccc5o4)cc3)C[C@@H]21
active: [1] 83.3% | [2] 76.8% | [3] 68.6% | [4] 68.7% | [5] 78.3% | [6] 62.2% | [7] 79.8% | [8] 65.2%

Cc1ccc(-c2cc3cccc[n+]3cc2-c2ccc(C)cc2)cc1
active: [1] 72.3% | [2] 53.5% | [4] 64.4% | [5] 56.9% | [6] 91.7% | [7] 83.4% | [8] 79.4%
inactive: [3] 35.9%

N=C1C=CC(=C(c2ccc(N)cc2)c2ccc(N)cc2)C=C1
active: [1] 56.2% | [2] 60% | [4] 45.9% | [5] 54.9% | [6] 110% | [7] 85.2% | [8] 88.5%
inactive: [3] 45.2%

CN(C)CCOc1ccc2c(c1)C(=O)C(=Cc1ncc([N+](=O)[O-])n1C)C2
inactive: [3] 43%
active: [1] 54.2% | [2] 35.2% | [4] 27% | [5] 68.6% | [6] 88.4% | [7] 73.7% | [8] 51.6%

CCCCC[n+]1cccc2c3ccccc3ccc21
active: [2] 59% | [4] 59% | [5] 51.5% | [6] 90% | [7] 81.5% | [8] 77%
inactive: [1] 39.9% | [3] 30.7%

N=c1c2c(n(Cc3cccc(Cl)c3)c3c1CCC3)CCCC2
inactive: [1] 42.1% | [3] 40.5%
active: [2] 65.2% | [4] 73.9% | [5] 53.3% | [6] 108% | [7] 83.8% | [8] 85.4%
